This excerpt belongs to a sample that is enriched for hits.
14-3-3 PPI: modulators of human 14-3-3 gamma - Raf peptide interaction | FP, 14-3-3gamma / TMR-pS259-Raf peptide binding | inhibition, % at 40 µM | 0.19% of 160,000 active | AID 422; in the data active = inhibition above about 30%;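 note: 0% = protein plus tracer without compound and 100% = blank with tracer alone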
Target sequence (P61981 whole entry, looked up): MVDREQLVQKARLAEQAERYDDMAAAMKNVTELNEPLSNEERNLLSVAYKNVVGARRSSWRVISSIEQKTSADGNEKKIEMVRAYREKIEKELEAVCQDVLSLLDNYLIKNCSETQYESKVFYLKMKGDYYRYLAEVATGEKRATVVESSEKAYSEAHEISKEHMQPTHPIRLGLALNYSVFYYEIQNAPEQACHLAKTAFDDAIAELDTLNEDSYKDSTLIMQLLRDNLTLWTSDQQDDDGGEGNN
* marks the source's active call; other numbers are inactive results.

SMILES	14-3-3 PPI
CCCSc1nnc2c(n1)OC(C)Nc1ccccc1-2 (centres undefined)	-5
COc1ccc(OC)c(C2C3CN(C(C)C)CC=C3C(C#N)=C(N)C2(C#N)C#N)c1 (centres undefined)	-27
CCOc1ccc(N(C)S(=O)(=O)c2ccc3[nH]cc(C(=O)NCc4ccccc4)c(=O)c3c2)cc1	-12
O=C(Nc1cccc(N=Cc2c(O)ccc3cc([N+](=O)[O-])ccc23)c1)c1ccccc1	32*
CC(C)Cn1c(C=Cc2ccc(Cl)cc2)nc2ccccc21	-8
CCOC(=O)C(NC(=O)c1ccc(OC)cc1)(Nc1ncccc1C)C(F)(F)F (centres undefined)	-3
CCOC(=O)c1cnc2ccc(OCC)cc2c1NCCC1=CCCCC1	-9
Cc1cccc(C2Nc3ccccc3-c3nnc(SCc4ccccc4F)nc3O2)n1 (centres undefined)	22
O=C1CCCC2=C1C1(O)C(=O)c3ccccc3C1(O)O2 (centres undefined)	56*
CCOC(=O)C1=C(C)NC(=S)NC1c1cn(-c2ccccc2)nc1-c1ccc(Br)cc1 (centres undefined)	1
Cc1ccc(CNC(=O)c2ccc(CNS(=O)(=O)c3ccc(C)cc3)cc2)cc1	-6
COc1cccc2c1C(=O)c1c(O)c3c(c(O)c1C2=O)C[C@@](O)(C(C)=O)C[C@@H]3O[C@H]1C[C@H](N)[C@H](O)[C@H](C)O1	-4
CCOc1cc2[nH]c(=S)n(C(C)C)c(=O)c2cc1OCC	-4
CSc1nnc2c(n1)OC(C1CC=C(C)CC1C)Nc1ccc(Br)cc1-2 (centres undefined)	-156
O=C1c2cccc3c(NCCO)ccc(c23)C(=O)N1c1ccccc1	196*
O=C(O)c1ccc2c(c1)C1C=CCC1C(c1ccncc1)N2 (centres undefined)	-2
CCCSc1nnc2c(n1)OC(c1cccc(C)n1)Nc1ccccc1-2 (centres undefined)	-5
Cc1cccc(N2CCN(S(=O)(=O)c3ccc4c(c3)CCC(=O)N4)CC2C)c1 (centres undefined)	-10
CC(=O)N1c2ccc(S(=O)(=O)CCC(=O)Nc3cc(C)ccc3C)cc2CC1C (centres undefined)	34*
O=C(O)CCCCN1C(=O)c2ccccc2C1=O	-1
COc1ccc(Nc2c3c(nc4ccc(Cl)cc24)CCC3)cc1OC	-4
CCc1ccc(NS(=O)(=O)c2ccc3[nH]cc(C(=O)NCc4ccccn4)c(=O)c3c2)cc1	172*
O=C(CSc1nnnn1C1CCCCC1)NCc1ccc2c(c1)OCO2	6
CCOC(=O)CCCSc1nc2sc(C)c(C)c2c(=O)n1-c1ccccc1	44*
CC(C)CC(=O)Nc1c2c(nn1C(C)(C)C)CS(=O)(=O)C2	-4
SMILES	14-3-3 PPI
COC(=O)c1c(C)[nH]c(C(=O)C(C)Sc2nnc(-c3cc(OC)c(OC)c(OC)c3)o2)c1C (centres undefined)	-9
Cc1cccc(NC(=O)CN(c2cc(C(F)(F)F)ccc2Cl)S(C)(=O)=O)c1	11
COc1ccccc1N1CCN(C(=O)Cn2cnc3ccc(S(=O)(=O)N4CCC(C)CC4)cc3c2=O)CC1	-4
O=C1Nc2cc(C(=O)N3CCOCC3)ccc2SC1N1CCCC1 (centres undefined)	-6
O=[N+]([O-])c1ccc(Nc2ncnc3ccccc23)cc1	15
COC(=O)c1ccc(NC(=O)C2CC(=O)N(CCc3ccccc3)C(=Nc3cccc(Cl)c3)S2)cc1 (centres undefined)	0
CCc1ccc(NS(=O)(=O)c2ccc3[nH]cc(C(=O)NCc4ccccc4)c(=O)c3c2)cc1	-15
O=C(O)CCCNc1cc(N2CCN(c3cccc(C(F)(F)F)c3)CC2)c2noc3c2c1C(=O)c1ccccc1-3	-123
COc1cccc2sc(NC(=O)c3ccc(S(=O)(=O)N4CCOCC4)cc3)nc12	3
Cc1cccc(CCNC(=O)C2CCC(CNc3c(N4CCCC4)c(=O)c3=O)CC2)c1 (centres undefined)	5
COc1cccc2c1OC(c1cccc(Cl)c1)N1N=C(c3ccco3)CC21 (centres undefined)	-61
O=C(Nc1ccc(-c2nc3ccccc3o2)c(O)c1)c1ccc(Cl)c([N+](=O)[O-])c1	-175
CC(=O)c1c2c3c(c(Br)ccc3n(C)c1=O)C(=O)c1ccccc1-2	-1
CCC(C)OC(=O)C1=C(C)NC2=C(C(=O)CC(c3ccccc3)C2)C1c1cccc2ccccc12 (centres undefined)	19
O=C(NCc1ccccn1)C1CCN(S(=O)(=O)c2cccs2)CC1	8
CCOC(=O)CSc1nc2ccccc2c(=O)n1Cc1ccccc1OC	5
Cn1c(=N)c(S(=O)(=O)c2ccccc2)cc2c(=O)n3ccccc3nc21	1
CCN(CC)S(=O)(=O)c1ccc(C(=O)Nc2nc3c(ccc4ccccc43)s2)cc1	1
CN(c1ccc(C(=O)NCc2ccccc2)cc1)S(=O)(=O)c1ccccc1	-4
CC1CC(=O)C(CC(=O)O)C1C[N+](=O)[O-] (centres undefined)	30*

Screening results as filed in PubChem.
